# Laboratory results from ChEMBL document CHEMBL3988442, “University of Dundee, Small-Polar-MMV Screening Library” (2021).
# For some assays here: Measured potencies and affinities stand elsewhere.
# Columns and labels:
# Parameters in all cases: scale not given: direction of the effect not stated beside the values
# [1] = target: Protein translocase subunit SecA (Escherichia coli (strain K12)) (UniProt P10408); experiment: Assay to Identify E. coli SecA ATPase Inhibitors; format: functional; details: 30 µM
# Sequence of Protein translocase subunit SecA (Escherichia coli (strain K12)) (P10408 whole entry): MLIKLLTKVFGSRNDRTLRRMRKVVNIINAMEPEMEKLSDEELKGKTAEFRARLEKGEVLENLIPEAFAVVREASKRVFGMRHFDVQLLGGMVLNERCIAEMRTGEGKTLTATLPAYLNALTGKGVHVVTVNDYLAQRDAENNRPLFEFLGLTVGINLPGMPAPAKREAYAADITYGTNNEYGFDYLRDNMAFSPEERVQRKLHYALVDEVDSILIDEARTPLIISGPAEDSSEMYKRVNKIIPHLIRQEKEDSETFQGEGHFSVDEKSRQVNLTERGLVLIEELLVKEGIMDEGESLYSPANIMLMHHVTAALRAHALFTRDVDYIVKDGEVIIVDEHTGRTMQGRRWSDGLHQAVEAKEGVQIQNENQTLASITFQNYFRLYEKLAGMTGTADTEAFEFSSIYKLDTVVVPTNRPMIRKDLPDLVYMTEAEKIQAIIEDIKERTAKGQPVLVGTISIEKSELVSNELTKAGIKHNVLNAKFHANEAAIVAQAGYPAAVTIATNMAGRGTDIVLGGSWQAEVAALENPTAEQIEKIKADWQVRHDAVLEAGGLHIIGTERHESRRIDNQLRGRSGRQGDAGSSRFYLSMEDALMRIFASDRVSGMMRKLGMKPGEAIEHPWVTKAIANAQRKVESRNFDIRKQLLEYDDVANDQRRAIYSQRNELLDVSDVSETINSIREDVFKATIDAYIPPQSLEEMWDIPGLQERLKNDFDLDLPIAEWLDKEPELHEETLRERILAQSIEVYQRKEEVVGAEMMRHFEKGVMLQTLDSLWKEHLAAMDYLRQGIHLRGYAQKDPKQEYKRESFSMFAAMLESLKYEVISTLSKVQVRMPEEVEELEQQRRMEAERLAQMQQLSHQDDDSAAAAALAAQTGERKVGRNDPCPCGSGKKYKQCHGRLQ
# [2] = target: T1, Ubiquitin-activating enzyme e1, putative (Leishmania donovani (strain BPK282A1)) (UniProt E9BSI1); experiment: Leishmania donovani Ubiquitin Activating Enzyme (LdE1); format: functional; details: 30 µM
# T1 sequence (whole entry): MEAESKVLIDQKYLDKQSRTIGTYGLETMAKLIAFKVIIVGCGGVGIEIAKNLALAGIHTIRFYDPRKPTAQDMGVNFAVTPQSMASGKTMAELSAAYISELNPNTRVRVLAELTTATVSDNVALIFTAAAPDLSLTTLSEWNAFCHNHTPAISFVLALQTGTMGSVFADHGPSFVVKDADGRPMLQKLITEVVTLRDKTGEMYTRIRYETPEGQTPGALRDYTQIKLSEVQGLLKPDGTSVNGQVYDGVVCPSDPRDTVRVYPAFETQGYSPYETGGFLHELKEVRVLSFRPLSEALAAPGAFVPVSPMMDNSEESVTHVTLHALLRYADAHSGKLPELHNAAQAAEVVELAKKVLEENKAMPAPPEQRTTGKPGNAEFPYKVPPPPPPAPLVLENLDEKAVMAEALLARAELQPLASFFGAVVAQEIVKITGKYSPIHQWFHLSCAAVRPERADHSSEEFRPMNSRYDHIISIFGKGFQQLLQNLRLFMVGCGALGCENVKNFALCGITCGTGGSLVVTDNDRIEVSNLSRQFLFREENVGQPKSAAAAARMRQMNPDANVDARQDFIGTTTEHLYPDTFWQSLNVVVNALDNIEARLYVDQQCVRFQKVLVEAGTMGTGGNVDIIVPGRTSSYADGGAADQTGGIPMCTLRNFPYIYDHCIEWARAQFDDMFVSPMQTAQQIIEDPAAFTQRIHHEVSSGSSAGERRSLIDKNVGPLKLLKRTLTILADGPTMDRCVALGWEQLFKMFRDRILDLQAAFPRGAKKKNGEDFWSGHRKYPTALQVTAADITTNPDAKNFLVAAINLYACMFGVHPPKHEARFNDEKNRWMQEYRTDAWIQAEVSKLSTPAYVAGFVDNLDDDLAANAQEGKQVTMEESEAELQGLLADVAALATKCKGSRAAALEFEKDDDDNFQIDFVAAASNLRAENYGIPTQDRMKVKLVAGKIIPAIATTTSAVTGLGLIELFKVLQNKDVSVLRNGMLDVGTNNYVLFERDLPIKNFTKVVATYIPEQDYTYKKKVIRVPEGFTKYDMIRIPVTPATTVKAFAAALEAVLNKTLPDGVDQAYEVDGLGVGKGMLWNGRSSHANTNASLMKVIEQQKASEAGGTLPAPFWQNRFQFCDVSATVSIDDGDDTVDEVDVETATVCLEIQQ
# [3] = target: AMP-activated protein kinase, AMPK (Homo sapiens) (UniProt P54646+O43741+P54619+Q9UGJ0+Q9Y478+Q13131+Q9UGI9); experiment: AMP-dependent Kinase enzyme assay. An in vitro enzyme assay that detects ADP turnover that is directly proportional to AMPK activity. This uses naive AMPK that is activated during the assay with MK-8722; format: functional; details: 30 µM
# [4] = target: Sialic acid-binding Ig-like lectin 9 (Homo sapiens) (UniProt Q9Y336); experiment: Hs-Siglec9 ALPHAscreen SOP 20170721; details: 10 µM
# Sequence of Sialic acid-binding Ig-like lectin 9 (Homo sapiens) (Q9Y336 whole entry): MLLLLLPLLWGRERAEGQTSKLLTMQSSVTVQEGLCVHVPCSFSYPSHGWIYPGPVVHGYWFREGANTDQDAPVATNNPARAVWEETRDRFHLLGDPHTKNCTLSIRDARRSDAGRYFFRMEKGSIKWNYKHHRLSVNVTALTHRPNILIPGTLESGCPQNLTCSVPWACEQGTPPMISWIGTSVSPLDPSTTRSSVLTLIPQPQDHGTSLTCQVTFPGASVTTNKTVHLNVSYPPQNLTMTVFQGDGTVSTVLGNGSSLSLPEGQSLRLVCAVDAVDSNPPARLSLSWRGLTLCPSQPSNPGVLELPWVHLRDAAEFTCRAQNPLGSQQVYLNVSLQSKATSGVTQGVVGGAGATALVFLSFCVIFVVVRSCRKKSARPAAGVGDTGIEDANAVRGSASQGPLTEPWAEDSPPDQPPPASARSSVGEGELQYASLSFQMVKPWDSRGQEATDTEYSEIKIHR
# Trypanosoma cruzi = experiment: Trypanosoma cruzi phosphomannomutase and mannose-1-phosphate guanylyltransferase assay; format: functional; details: 10 µM
# [5] = target: T2, Arginase-2, mitochondrial (Homo sapiens) (UniProt P78540); experiment: in vitro enzyme assay to detect the production of urea directly proportional to the activity of Arginase II; format: functional; details: 33.3 µM; note: in the data most compounds retested in dose-response had high values
# T2 sequence (whole entry): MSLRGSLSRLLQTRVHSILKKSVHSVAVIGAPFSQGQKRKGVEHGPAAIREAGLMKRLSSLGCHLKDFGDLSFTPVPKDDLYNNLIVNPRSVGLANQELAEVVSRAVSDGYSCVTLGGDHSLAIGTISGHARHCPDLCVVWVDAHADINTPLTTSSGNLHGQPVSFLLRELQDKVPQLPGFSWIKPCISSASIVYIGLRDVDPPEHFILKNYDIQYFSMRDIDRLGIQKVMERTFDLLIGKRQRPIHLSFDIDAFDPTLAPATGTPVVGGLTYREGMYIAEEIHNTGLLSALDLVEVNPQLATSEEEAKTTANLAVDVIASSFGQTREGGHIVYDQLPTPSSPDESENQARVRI
# [6] = target: T3, Proteasome subunit beta (Trypanosoma cruzi) (UniProt O96673); experiment: Trypanosoma cruzi proteasome chymotrypsin-like activity (TcProtChymo) assay.; note: in the data most compounds retested in dose-response had high values; format: functional; details: 9.37 µM
# T3 sequence (whole entry): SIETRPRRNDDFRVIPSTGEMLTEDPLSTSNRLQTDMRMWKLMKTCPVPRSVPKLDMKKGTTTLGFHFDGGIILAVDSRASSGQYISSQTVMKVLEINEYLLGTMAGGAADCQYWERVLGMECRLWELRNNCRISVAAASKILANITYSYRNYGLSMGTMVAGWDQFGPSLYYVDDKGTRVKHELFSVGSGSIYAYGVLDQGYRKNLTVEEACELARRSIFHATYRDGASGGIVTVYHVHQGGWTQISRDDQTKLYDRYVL
# Homo sapiens = species on record: Homo sapiens; experiment: To identify inhibition of the IFN signalling (Jak-Stat) pathway via expression of an eGFP reporter gene under the control of an IFN-stimulated response element (ISRE) containing MxA promoter.; format: functional; details: 30 µM
# [7] = target: T4, Tyrosyl-tRNA synthetase, putative (Trypanosoma cruzi (strain CL Brener)) (UniProt Q4DSP6); experiment: Trypanosoma cruzi tyrosyl tRNA synthetase (TcYRS) _High Tyrosine SOP; format: functional; details: 30 µM; note: in the data most compounds retested in dose-response had high values
# T4 sequence (whole entry): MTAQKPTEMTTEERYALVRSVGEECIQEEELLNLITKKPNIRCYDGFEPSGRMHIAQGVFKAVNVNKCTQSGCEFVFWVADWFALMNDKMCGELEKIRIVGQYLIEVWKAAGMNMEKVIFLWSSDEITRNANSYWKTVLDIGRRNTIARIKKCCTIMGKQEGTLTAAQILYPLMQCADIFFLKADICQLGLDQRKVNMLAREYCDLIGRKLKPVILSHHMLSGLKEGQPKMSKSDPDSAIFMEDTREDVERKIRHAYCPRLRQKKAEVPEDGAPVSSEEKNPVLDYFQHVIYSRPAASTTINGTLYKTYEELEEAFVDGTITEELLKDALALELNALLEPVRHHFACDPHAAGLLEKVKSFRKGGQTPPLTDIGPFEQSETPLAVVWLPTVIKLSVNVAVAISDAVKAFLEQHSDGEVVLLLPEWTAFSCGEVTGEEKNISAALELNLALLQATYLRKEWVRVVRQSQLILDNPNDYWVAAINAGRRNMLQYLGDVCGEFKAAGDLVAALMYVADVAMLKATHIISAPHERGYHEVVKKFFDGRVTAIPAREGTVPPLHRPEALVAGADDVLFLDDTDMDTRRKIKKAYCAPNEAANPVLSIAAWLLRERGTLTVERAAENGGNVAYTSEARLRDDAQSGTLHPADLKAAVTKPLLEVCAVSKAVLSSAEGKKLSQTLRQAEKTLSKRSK
# [8] = target: T4, Tyrosyl-tRNA synthetase, putative (Trypanosoma cruzi (strain CL Brener)); experiment: Trypanosoma cruzi tyrosyl tRNA synthetase (TcYRS) SOP; format: functional; details: 30 µM
# [9] = target: Chromo domain-containing protein 1 (Saccharomyces cerevisiae (strain ATCC 204508 / S288c) (Baker's yeast)) (UniProt P32657); experiment: ScCHD-1 Enzyme Inhibition Assay; format: functional; details: 30 µM; note: in the data most compounds retested in dose-response had high values
# Sequence of Chromo domain-containing protein 1 (Saccharomyces cerevisiae (strain ATCC 204508 / S288c) (Baker's yeast)) (P32657 whole entry, the tested form may be a part): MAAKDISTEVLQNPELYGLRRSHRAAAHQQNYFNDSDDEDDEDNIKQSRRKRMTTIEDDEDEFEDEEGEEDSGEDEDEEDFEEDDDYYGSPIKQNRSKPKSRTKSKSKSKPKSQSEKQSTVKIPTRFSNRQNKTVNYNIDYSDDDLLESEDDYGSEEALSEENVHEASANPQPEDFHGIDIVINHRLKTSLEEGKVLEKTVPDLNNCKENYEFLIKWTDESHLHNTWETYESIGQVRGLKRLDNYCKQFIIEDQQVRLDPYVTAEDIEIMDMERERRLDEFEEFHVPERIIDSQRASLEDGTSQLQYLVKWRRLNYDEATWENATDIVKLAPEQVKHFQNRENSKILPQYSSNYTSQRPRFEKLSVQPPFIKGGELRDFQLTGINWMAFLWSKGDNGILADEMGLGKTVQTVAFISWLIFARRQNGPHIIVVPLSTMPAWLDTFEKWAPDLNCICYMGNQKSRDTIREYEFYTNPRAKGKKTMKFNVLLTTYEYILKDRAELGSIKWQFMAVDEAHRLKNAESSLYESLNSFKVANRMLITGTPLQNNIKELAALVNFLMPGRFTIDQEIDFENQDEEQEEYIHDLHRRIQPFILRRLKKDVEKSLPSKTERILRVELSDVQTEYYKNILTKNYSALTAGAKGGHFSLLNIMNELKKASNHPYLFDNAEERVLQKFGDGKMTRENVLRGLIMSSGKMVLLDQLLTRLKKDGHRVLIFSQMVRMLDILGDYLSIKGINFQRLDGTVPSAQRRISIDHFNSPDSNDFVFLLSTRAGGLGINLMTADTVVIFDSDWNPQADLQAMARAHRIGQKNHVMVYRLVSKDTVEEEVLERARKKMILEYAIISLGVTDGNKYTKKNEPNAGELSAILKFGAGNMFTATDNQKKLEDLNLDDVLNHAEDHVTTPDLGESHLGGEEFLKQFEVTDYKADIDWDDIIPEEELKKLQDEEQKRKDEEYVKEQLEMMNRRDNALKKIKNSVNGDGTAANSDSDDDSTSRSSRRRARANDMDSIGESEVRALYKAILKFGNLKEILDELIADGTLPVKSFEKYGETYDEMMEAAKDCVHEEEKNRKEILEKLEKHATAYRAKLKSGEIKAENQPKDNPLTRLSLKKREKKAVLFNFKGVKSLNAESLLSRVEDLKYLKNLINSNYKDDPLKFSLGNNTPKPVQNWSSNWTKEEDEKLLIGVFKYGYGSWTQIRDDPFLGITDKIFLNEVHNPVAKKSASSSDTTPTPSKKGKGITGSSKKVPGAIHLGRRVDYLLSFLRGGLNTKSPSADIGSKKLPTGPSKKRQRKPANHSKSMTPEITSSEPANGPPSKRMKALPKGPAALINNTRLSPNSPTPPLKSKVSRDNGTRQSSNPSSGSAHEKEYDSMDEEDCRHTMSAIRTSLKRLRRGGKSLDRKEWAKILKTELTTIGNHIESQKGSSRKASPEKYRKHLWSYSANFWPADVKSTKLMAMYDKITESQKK
SMILES,Percent Effect [1],Percent Effect [2],Percent Effect [3],Percent Effect [4],Percent Effect (Trypanosoma cruzi),Percent Effect [5],Percent Effect [6],Percent Effect (Homo sapiens),Percent Effect [7],Percent Effect [8],Percent Effect [9]
CN1CCN(C[C@@H]2OC[C@H]3CN(Cc4cccc(F)c4)CC[C@H]32)CC1,0.931%,2.67%,4.95%,4.78%,2.9%,-53.9%,7.01%,-8.27%,2.08%,2.5%,-4.33%
CCc1nnsc1C(=O)NC1CCN(c2ccccn2)CC1,-1.79%,18.9%,1.62%,8.18%,5.38%,21.1%,15%,15.5%,3.23%,16.1%,-7.21%
NC(=O)c1cc(C2CCCN(C(=O)CCc3cscn3)C2)n[nH]1 (configuration not stated),-1.95%,0%,9.04%,3.83%,1.69%,-0.356%,1.86%,8.48%,2.91%,2.44%,-5.18%
O=C(c1cnoc1)N1CCC[C@]2(C[C@@H](OCc3ccccn3)CO2)C1,-1.86%,21.9%,-6.83%,23.6%,5.56%,-1.6%,12.8%,1.81%,6.25%,8.64%,-6.46%
Cc1cc2c(=O)n3c(nc2s1)CCN(C(=O)c1cnn(C)c1C)CC3,-6.2%,-17.6%,6.62%,5.04%,1.98%,-6.26%,9.83%,13%,5.38%,11.7%,-18.8%
COc1ccnc(N2CCN(C(=O)c3csc(C(C)C)n3)CC2)n1,-7.52%,10.8%,-3.77%,29.4%,9.68%,5.21%,7.3%,13%,4.3%,11.1%,-11.3%
CCn1cc(Br)c(C(=O)NCc2cccnc2)n1,-2.44%,7.79%,-1.81%,5.82%,0.885%,-9.65%,19.3%,3.08%,7.53%,16.1%,-1.44%
Cc1noc(C)c1CCC(=O)N1CCN(CCn2cncn2)CC1,-2.87%,4.17%,-6.26%,2.38%,0.68%,1.77%,21.1%,-11.6%,8.42%,10.3%,-3.13%
Cc1ccc(NC2CCN(C(=O)CN(C)C3CC3)CC2)nn1,-4.6%,-6.33%,-0.261%,16.3%,-3.79%,0.645%,6.69%,-12.3%,4.17%,7.59%,-6.68%
O=C(CCc1ccccn1)N1CCc2cc(Cl)cc(Cl)c2C1,-0.0645%,7.79%,5.1%,1.57%,-9.34%,-17.9%,15%,47.7%,-1.07%,-3.7%,-2.98%
CCc1c(C)nc2n(c1=O)CC(C(=O)Nc1nccs1)CS2 (configuration not stated),-7.87%,13%,-4.33%,-3.77%,5.62%,5.81%,7.31%,4.32%,3.17%,14.1%,-7.44%
Cc1cc(NC(=O)CN2CCn3c(nnc3C(C)C)C2)no1,-2.36%,7.79%,2.84%,-23.1%,2.25%,-5.26%,16.6%,25.4%,5.71%,25.9%,-21.2%
CCCc1n[nH]c(C2CN(CCCOc3ccccc3)CCO2)n1 (configuration not stated),-5.86%,1.27%,7.41%,1.64%,-1.74%,1.5%,-1.03%,2.3%,4.17%,7.59%,13.9%
CCOCC1CN(C(=O)c2cccn2C)Cc2cnn(CC3CC3)c21 (configuration not stated),-4.01%,5.2%,-0.603%,8.24%,0.69%,-12.3%,3.48%,6.88%,11.6%,16.7%,-8.59%
CC(C)(C)NC(=O)CNC(=O)CCc1ccccc1Br,-3.98%,15.3%,-5.91%,3.62%,4.37%,23.4%,21.8%,-3.55%,6.32%,7.69%,-2.98%
O=S(=O)(c1cccs1)N1CCCn2nnc(CN3CCCCC3)c2C1,-2.04%,2.67%,-7.89%,2%,2.7%,-43.5%,-0.513%,-33.6%,-1.04%,2.5%,-4.44%
O=C(Cn1c(=O)n(Cc2ccco2)c2ncccc21)Nc1ccccn1,-8.13%,1.35%,4.77%,2.6%,-6.13%,-4.41%,9.2%,3.38%,5.38%,1.3%,-0.416%
O=C(NCCCn1nc2ccccn2c1=O)NC1CCC(O)CC1 (configuration not stated),-2.16%,2.74%,9.76%,3.96%,-8.62%,0.455%,22.5%,9.28%,0%,2.5%,-4.68%
O=C(c1ccsc1)N1CCOC2(CCN(Cc3cccnc3)CC2)C1,-1.61%,-2.67%,3.67%,7.65%,0.579%,-3.4%,8.38%,-17%,3.12%,5%,-6.25%
O=C(c1cccnc1-n1cccn1)N1CCN(CC2CC2)CC1,-4.46%,5.41%,-1.98%,1.24%,-1.54%,-0.952%,13.1%,-3.39%,4.76%,0%,-1.18%
CCN(CC(=O)NC(C)C)S(=O)(=O)N1CCCCCC1,-2.15%,16.2%,-3.94%,11.8%,2.64%,3.23%,12.3%,5.69%,3.23%,16.1%,-10.9%
CNC(=O)[C@H]1C[C@H]2OCC[C@H]2N(Cc2ccc(C)o2)C1,-0.274%,7.79%,4.6%,0.238%,-6.02%,-4.52%,9.57%,7.69%,1.06%,8.97%,-6.31%
